Source: PubChem (several laboratories)
MCL1-BIM inh: inhibitors of MCL1 binding to BIM-BH3, primary screen, biochemical, fluorescence polarization | Induced myeloid leukemia cell differentiation protein Mcl-1 (Homo sapiens), Q07820 | GST-MCL1 / FITC-Bim-BH3 fluorescence polarization | inhibition, % at 10.9 µM | 320,000 compounds, 0.68% hits;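 active = inhibition above the mean inhibition of all tested compounds plus 3 SD, set per campaign, cut at about 40% in these data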;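 note: higher means more loss of mP so more displacement of Bim peptide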
EBV gp42 inh: Epstein-Barr virus gp42 inhibitors, primary screen, biochemical, uHTS, fluorescence polarization; 220,000 compounds, 0.42% hits; Glycoprotein 42 (Epstein-Barr virus (strain AG876)), Q1HVG2; Fluorescence polarization binding assay, mP read-out; inhibition, % (tested at 21.74 µM); in the data active = inhibition above about 50%
MEX-5 binding: MEX-5 zinc finger RNA-binding disruptors – biochemical, C. elegans, fluorescence polarization, MLPCN library, primary screen; Zinc finger protein mex-5 (Caenorhabditis elegans), Q9XUB2; MEX-5/FITC-TCR2 RNA binding; active compounds read low; activity score (negative = inhibition of binding), % at 10 µM; 300,000 compounds, 0.38% hits; AID 1832, 2009;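 active = inhibition past about -25% in most replicates, and total fluorescence under double the plate's negative control median, limit read from the data; inconclusive = replicates evenly split on the limit, or fluorescence at least double controls; inactive = too little inhibition in most replicates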
GLD-1 TGE inh: GLD-1/TGE RNA complex disruptors, primary screen, biochemical, fluorescence polarization | 320,000 compounds, 0.44% hits | purified GLD-1 + fluorescein TGE RNA | inhibition, % at 5.96 µM;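 active = percent inhibition above a per-plate cutoff, the plate mean of test compounds plus 3 SD, cut at about 30% in these data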
Target sequence (Q17339 whole entry, looked up): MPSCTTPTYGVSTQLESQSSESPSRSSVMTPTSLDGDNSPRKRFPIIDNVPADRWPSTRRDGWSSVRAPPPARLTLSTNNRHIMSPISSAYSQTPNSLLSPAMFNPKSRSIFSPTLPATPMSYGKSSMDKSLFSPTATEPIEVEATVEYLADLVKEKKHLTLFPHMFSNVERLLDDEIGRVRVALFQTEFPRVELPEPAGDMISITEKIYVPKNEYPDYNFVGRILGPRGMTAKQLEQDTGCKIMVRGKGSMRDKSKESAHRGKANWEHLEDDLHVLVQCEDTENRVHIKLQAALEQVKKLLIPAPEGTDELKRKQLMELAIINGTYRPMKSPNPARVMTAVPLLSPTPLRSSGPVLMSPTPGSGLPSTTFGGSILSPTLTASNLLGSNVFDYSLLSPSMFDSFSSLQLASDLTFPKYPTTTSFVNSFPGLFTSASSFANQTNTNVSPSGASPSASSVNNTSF
eLon inh: inhibitors of E. coli Lon protease, primary screen, biochemical, fluorescence polarization; P0A9M0; purified E. coli Lon protease; inhibition, % at 7.94 µM; 360,000 compounds, 0.42% hits; AID 602123, 2011; in the data active = inhibition above about 13%, passing the limit was not always enough
Bcl-xL primary: inhibitors of human Bcl-xL, primary screen, biochemical, fluorescence polarization, HTS | inhibition, % at 10.9 µM | AID 2129, 2009 | Bcl-2-like protein 1 (Homo sapiens), Q07817 | GST-Bcl-xL / FITC-Bim BH3 peptide fluorescence polarization | 320,000 compounds, 0.7% hits;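 active = inhibition above the mean of all tested compounds plus 3 SD, cutoff set per campaign, cut at about 30% in these data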;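 note: inhibitors lower millipolarization by displacing the labeled peptide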
Target sequence (Q07817 whole entry, looked up): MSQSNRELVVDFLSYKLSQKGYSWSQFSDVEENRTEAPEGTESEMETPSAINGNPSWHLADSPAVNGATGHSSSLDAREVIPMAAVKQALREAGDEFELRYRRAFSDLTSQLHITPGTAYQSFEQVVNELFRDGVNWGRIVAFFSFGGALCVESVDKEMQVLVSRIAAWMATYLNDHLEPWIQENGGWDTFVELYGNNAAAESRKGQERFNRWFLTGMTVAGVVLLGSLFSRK
Large screens that a line does not name were inactive. Compounds with a hit are over-represented: about 1.5% of the library has one in this group of screens.

CC(=O)Nc1ccc(NC(=O)CCn2c(=S)oc3ccccc32)cc1	none
CN(C(=O)c1cccc(NC(=O)Cc2ccc(NC(=O)C3CCN(C(=O)CCc4ccccc4)CC3)cc2)c1)C1CCCCC1	none (no result: MCL1-BIM inh, EBV gp42 inh, MEX-5 binding, GLD-1 TGE inh, Bcl-xL primary)
Cc1ccc(S(=O)(=O)NC(C(=O)Oc2ccc3c(C(F)(F)F)cc(=O)oc3c2)c2ccccc2)cc1 (configuration not stated)	MCL1-BIM inh 42, GLD-1 TGE inh 47, Bcl-xL primary 45
CC1=NN(C(N)=S)C(=O)C1N=Nc1cccc(C(=O)O)c1 (configuration not stated)	MEX-5 binding -30 (no result: MCL1-BIM inh, EBV gp42 inh, GLD-1 TGE inh, Bcl-xL primary)
CSc1c(C#N)c(N)nc2sc(C(=O)c3ccc(Cl)c(Cl)c3)c(N)c12	EBV gp42 inh 76, MEX-5 binding inconclusive (no result: eLon inh)
Cc1nnc(SCC(=O)Nc2ccc(S(N)(=O)=O)cc2)n(N)c1=O	none (no result: MCL1-BIM inh, EBV gp42 inh, MEX-5 binding, Bcl-xL primary)
CN(C)S(=O)(=O)c1ccc(C(=O)Nc2ccc3nc(N4CCOCC4)sc3c2)cc1	none (no result: MCL1-BIM inh, EBV gp42 inh, MEX-5 binding, Bcl-xL primary)
O=C(NNC(=O)c1cc(Cl)ccc1[N+](=O)[O-])c1csc(N2CCOCC2)n1	MEX-5 binding -31 (no result: EBV gp42 inh)
O=C(CCN1C(=O)/C(=C/c2ccco2)SC1=S)Nc1ccc(O)cc1C(=O)O	none (no result: MCL1-BIM inh, EBV gp42 inh, GLD-1 TGE inh, Bcl-xL primary)
CCn1nc(C(=O)Nc2ccc(S(=O)(=O)Nc3ncccn3)cc2)c2ccccc2c1=O	none
CC1CN(C2CCCCC2)C(=S)N(c2ccccc2)C1=O (configuration not stated)	none (no result: MCL1-BIM inh, EBV gp42 inh, MEX-5 binding, GLD-1 TGE inh, Bcl-xL primary)
O=S(=O)(Nc1ccc2c(c1)OCCO2)c1cccc2cccnc12	EBV gp42 inh 99
Cc1cccc2c(=O)n(C(=O)c3ccccc3)c(N)nc12	none (no result: MCL1-BIM inh, EBV gp42 inh, MEX-5 binding, GLD-1 TGE inh, Bcl-xL primary)
CN(C)/C=C1\C(=O)Oc2ccccc2C1=O	none (no result: EBV gp42 inh, MEX-5 binding)
Cc1ccc(/C=N/Nc2ncnc3nc[nH]c23)cc1	MEX-5 binding -25.9
CCCSc1nnc2nc3c(nn12)c1ccccc1n3C	MEX-5 binding -35
COc1cc(OC)c(C2C(C(=O)O)c3ccccc3C(=O)N2C)cc1OC (configuration not stated)	none
O=C(COC(=O)c1ccc(NS(=O)(=O)c2cccs2)cc1)NCc1ccco1	EBV gp42 inh 67
CCOC(=O)C(NCc1ccccc1OC)(NC(=O)c1ccccc1)C(F)(F)F (configuration not stated)	none
Cc1c(C(=O)Nc2ccc(F)cc2)sc2ncn(CC(=O)N3CCCCC3)c(=O)c12	none (no result: EBV gp42 inh)
Cc1nn(C(=O)c2cccc([N+](=O)[O-])c2)c(C)c1Cl	none (no result: EBV gp42 inh)
CCOc1ccc(NC(=O)CN(C)C(=O)c2ccc(-c3ccc(C(C)=O)cc3)o2)cc1OCC	none (no result: EBV gp42 inh)
CCN(CC)C(=O)CC(c1cc(OC)c(OC)c(OC)c1)c1c(OC)cc(OC)c2c(-c3ccccc3)cc(=O)oc12 (configuration not stated)	EBV gp42 inh 99
CN1/C(=C\C=C(/C#N)C(=O)Nc2ccccc2F)C(C)(C)c2ccccc21	MEX-5 binding -39
O=C(NCCCO)c1ccc2[nH]c3ccccc3c2c1	none
Cc1ccc(/C(O)=C/c2nc3cc(C)ccc3oc2=O)cc1	MEX-5 binding -120
O=C(O)CSc1nc2sc3c(c2c(=O)n1Cc1ccccc1)CCCCC3	none (no result: EBV gp42 inh)
CCC(C(=O)NCc1cccs1)n1nc(C)n2c(cc3occc32)c1=O (configuration not stated)	none (no result: EBV gp42 inh)
CC(=O)[C@H]1[C@@H]2C(=O)N(c3cccc(Cl)c3)C(=O)[C@@H]2[C@H]2c3ccccc3C=CN21	MCL1-BIM inh 51.3, GLD-1 TGE inh 34.5, Bcl-xL primary 61.1
Cc1ccc2c(c1)CC1(CN2C)C(=O)OC2(CCCCC2)OC1=O	Bcl-xL primary 32.6
CC(=O)NC(Cc1ccc(F)cc1)C(=O)NC1CCN(C(=O)Nc2ccccc2C)CC1 (configuration not stated)	none (no result: EBV gp42 inh)
Cc1ccc(Nc2c([N+](=O)[O-])ccc3nonc23)c(C)c1	Bcl-xL primary 46 (no result: EBV gp42 inh)
CC(C)COc1ccc(C(=O)NC(CC(C)C)C(=O)O)cc1 (configuration not stated)	EBV gp42 inh 144
CCN1/C(=C2/SC(=S)N(NC(C)=O)C2=O)Sc2ccccc21	MEX-5 binding -46 (no result: MCL1-BIM inh, EBV gp42 inh, GLD-1 TGE inh, Bcl-xL primary)
COc1ccccc1C(=O)Nc1nnc(-c2ccccc2)s1	Bcl-xL primary 47 (no result: EBV gp42 inh)
Cn1ncc(N)c1C(=O)Nc1cccc(C(F)(F)F)c1	Bcl-xL primary 41.0
Cc1ccc[n+](-c2nc3ccccc3nc2C(=C=[N-])C#N)c1	none
CCCNS(=O)(=O)c1cc2c(cc1Br)CCN2C(=O)CC	none (no result: MCL1-BIM inh, EBV gp42 inh, MEX-5 binding, GLD-1 TGE inh, Bcl-xL primary)
Clc1ccc(/C=N/Nc2ncnc3nc[nH]c23)cc1	none
CCOC(=O)C1CCN(C(=O)C2CCCN(c3ncnc4c3nc3n4CCCCC3)C2)CC1 (configuration not stated)	none (no result: EBV gp42 inh)
OCCCc1nc2n(n1)C(c1ccccc1Cl)C=C(c1cccs1)N2 (configuration not stated)	MCL1-BIM inh 42, Bcl-xL primary 37
Cc1ccccc1C(=O)Nc1nnc(CC(=O)N/N=C/c2ccco2)s1	none
CCN(c1ccc(N=Cc2c(O)n(Cc3ccc(OC)cc3)c(=O)c3ccccc23)cc1)C(C)C	EBV gp42 inh active (no result: MCL1-BIM inh, MEX-5 binding, GLD-1 TGE inh, Bcl-xL primary)
COc1c(C)cc(S(=O)(=O)NCCN2CCOCC2)c(C)c1C	none (no result: EBV gp42 inh)
CCN(CC)c1nc2ccccc2nc1C(C#N)C(=O)NCCc1ccccc1 (configuration not stated)	EBV gp42 inh 78, MEX-5 binding inconclusive
CN1CCc2c(sc(N)c2C(=O)O)C1	Bcl-xL primary 31
CC(CCc1ccccc1)NC(=O)C1CCN(C(=O)c2sccc2-n2cccc2)CC1 (configuration not stated)	Bcl-xL primary 72
O=C(COC(=O)C12CC3CC(CC(Br)(C3)C1)C2)Nc1cccc(S(=O)(=O)N2CCOCC2)c1	none (no result: MCL1-BIM inh, EBV gp42 inh, MEX-5 binding, Bcl-xL primary)
COc1ccccc1NC(=O)C(C)OC(=O)CCCc1c[nH]c2ccccc12 (configuration not stated)	none (no result: EBV gp42 inh)
CC(C)Cc1nnc(NC(=O)CCC(=O)N2CC(C)CC(C)C2)s1 (configuration not stated)	MEX-5 binding -27 (no result: EBV gp42 inh)
COc1ccc(-c2c(C#N)c(N)nc3sc(C(=O)c4ccccc4)c(N)c23)cc1	EBV gp42 inh 81
CCN(CC)c1ccc(/C=C/c2cccc[n+]2C)c(OC)c1	MEX-5 binding inconclusive, GLD-1 TGE inh 42 (no result: EBV gp42 inh)
CCOC(=O)C(NCc1ccco1)(NC(=O)c1ccc(OC)cc1)C(F)(F)F (configuration not stated)	EBV gp42 inh 118.1
COc1ccc(COC(=O)CCS(=O)(=O)c2ccc(C)cc2)cc1F	none (no result: EBV gp42 inh)
CCN(CC(=O)NCc1cccs1)S(=O)(=O)c1ccc(F)cc1	none (no result: EBV gp42 inh)
